Laboratory results: PubChem BioAssay AID1159580 (chemical genetic matrix, 2015)
Several values for one entry are separate records, joined by “and”; a condition that tells them apart may be missing. Equal values may be shown once. Hit rate of the full screen: of about 5,500 compounds, about 2,000 (36%) were called active. Another 18% or so got no clear call; they are omitted. No stated cut-off is given here; in the data, active means normalized growth mostly below about 0.91 (no sharp cut-off); inconclusive means no clear call, values can overlap the other calls; inactive means mostly above about 0.92. The list shows a part of the results.

Assay: chemical genetic growth profiling, strain panel (AID 1159580);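 further: tested at 20 µM; growth read once vehicle control cultures reached saturation at 30 °C; 1 = growth at the plate median or of vehicle wells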
Settings: S. cerevisiae deletion strains, growth OD

Measured: normalized growth

CC(=O)OCC1=C(C(=O)O)N2C(=O)[C@@H](NC(=O)CCCC(N)C(=O)O)C2SC1 (some centres not stated)
inactive: locus YAL013W, strain DEP1, stronger effect = lower value 1.02 | locus YAL021C, strain ccr4, stronger effect = lower value 1.01 | locus YAL026C, strain drs2, stronger effect = lower value 1.01 | locus YAL030W, strain snc1, stronger effect = lower value 0.998 | locus YBL061C, strain skt5, stronger effect = lower value 0.997 | locus YBR009C, strain hhf1, stronger effect = lower value 1.02 | locus YBR021W, strain FUR4, stronger effect = lower value 0.998 | locus YBR023C, strain chs3, stronger effect = lower value 0.987 | locus YBR171W, strain sec66, stronger effect = lower value 1 | locus YBR229C, strain ROT2, stronger effect = lower value 1 | locus YBR231C, strain swc5, stronger effect = lower value 0.992 | locus YBR279W, strain paf1, stronger effect = lower value 0.989 | locus YCL011C, strain gbp2, stronger effect = lower value 1 | locus YCL016C, strain dcc1, stronger effect = lower value 0.988 | locus YCL029C, strain bik1, stronger effect = lower value 1.02 | locus YCL061C, strain MRC1, stronger effect = lower value 0.997 | locus YCL069W, strain vba3, stronger effect = lower value 0.997 | locus YCR088W, strain abp1, stronger effect = lower value 0.998 | locus YDL005C, strain med2, stronger effect = lower value 0.992 | locus YDL035C, strain GPR1, stronger effect = lower value 1.03 | locus YDL040C, strain nat1, stronger effect = lower value 0.99 | locus YDL074C, strain BRE1, stronger effect = lower value 1 | locus YDL101C, strain DUN1, stronger effect = lower value 1.01 | locus YDL134C, strain PPH21, stronger effect = lower value 1.01 | locus YDL185W, strain tfp1, stronger effect = lower value 1 | locus YDL192W, strain arf1, stronger effect = lower value 1.01 | locus YDR001C, strain nth1, stronger effect = lower value 0.99 | locus YDR069C, strain doa4, stronger effect = lower value 1.01 | locus YDR101C, strain arx1, stronger effect = lower value 1 | locus YDR137W, strain rgp1, stronger effect = lower value 0.985 | locus YDR150W, strain NUM1, stronger effect = lower value 1.02 | locus YDR159W, strain sac3, stronger effect = lower value 1.01 | locus YDR162C, strain NBP2, stronger effect = lower value 1.02 | locus YDR195W, strain ref2 0.963 | locus YDR297W, strain sur2, stronger effect = lower value 0.999 | locus YDR318W, strain mcm21, stronger effect = lower value 1.05 | locus YDR334W, strain swr1, stronger effect = lower value 0.996 | locus YDR335W, strain msn5, stronger effect = lower value 0.992 | locus YDR388W, stronger effect = lower value 0.986 | locus YDR392W, strain spt3, stronger effect = lower value 0.942 | locus YDR502C, strain sam2, stronger effect = lower value 1.04 | locus YEL003W, strain gim4, stronger effect = lower value 0.994 | locus YEL037C, strain rad23, stronger effect = lower value 0.99 | locus YEL061C, strain CIN8 (second series), stronger effect = lower value 0.991 | locus YEL061C, strain CIN8, stronger effect = lower value 1.01 | locus YER015W, strain faa2, stronger effect = lower value 0.993 | locus YER016W, strain bim1, stronger effect = lower value 0.999 | locus YER110C, stronger effect = lower value 0.994 | locus YER111C, strain swi4, stronger effect = lower value 0.995 | locus YER155C, strain BEM2 (second series), stronger effect = lower value 1 | locus YER155C, strain BEM2, stronger effect = lower value 1 | locus YER167W, strain BCK2, stronger effect = lower value 1.03 | locus YFR010W, strain ubp6, stronger effect = lower value 1.01 | locus YGL078C, strain dbp3, stronger effect = lower value 1.01 | locus YGL086W, strain mad1, stronger effect = lower value 1.04 | locus YGL167C, strain pmr1, stronger effect = lower value 0.992 | locus YGL173C, strain kem1, stronger effect = lower value 1.01 | locus YGL227W, strain vid30, stronger effect = lower value 0.994 | locus YGL240W, strain doc1, stronger effect = lower value 0.998 | locus YGL248W, strain PDE1, stronger effect = lower value 1 | locus YGL253W, strain hxk2, stronger effect = lower value 0.982 | locus YGR078C, strain PAC10, stronger effect = lower value 1.01 | locus YGR135W, strain pre9, stronger effect = lower value 1.06 | locus YGR229C, strain SMI1, stronger effect = lower value 1.01 | locus YGR252W, strain gcn5, stronger effect = lower value 1.04 | locus YHR013C, strain ard1, stronger effect = lower value 1.09 | locus YHR027C, strain rpn1, stronger effect = lower value 0.99 | locus YHR030C, strain SLT2, stronger effect = lower value 1.01 and 0.982 | locus YHR079C, strain IRE1 (second series), stronger effect = lower value 0.999 | locus YHR079C, strain IRE1, stronger effect = lower value 0.988 | locus YHR094C, strain hxt1, stronger effect = lower value 0.991 | locus YHR129C, strain ARP1, stronger effect = lower value 1 | locus YHR142W, strain chs7, stronger effect = lower value 0.994 | locus YHR200W, strain rpn10, stronger effect = lower value 1.02 | locus YIL066C, strain RNR3, stronger effect = lower value 1.04 | locus YIL073C, strain SPO22, stronger effect = lower value 1.25 | locus YIL125W, strain kgd1, stronger effect = lower value 1 | locus YIR030C, strain dcg1, stronger effect = lower value 1 | locus YJL092W, strain hpr5, stronger effect = lower value 0.993 | locus YJL095W, strain BCK1 (second series), stronger effect = lower value 0.99 | locus YJL095W, strain BCK1, stronger effect = lower value 1.01 | locus YJL115W, strain asf1, stronger effect = lower value 0.985 | locus YJL129C, strain trk1, stronger effect = lower value 1 | locus YJL134W, strain LCB3, stronger effect = lower value 1 | locus YJL154C, strain vps35, stronger effect = lower value 0.986 | locus YJL164C, strain tpk1, stronger effect = lower value 1.01 | locus YJL166W, strain qcr8, stronger effect = lower value 0.989 | locus YJL168C, strain set2, stronger effect = lower value 0.996 | locus YJL187C, strain SWE1 (second series), stronger effect = lower value 1.03 | locus YJL187C, strain SWE1, stronger effect = lower value 0.994 | locus YJR043C, strain POL32, stronger effect = lower value 1.01 | locus YJR066W, strain TOR1, stronger effect = lower value 0.942
